Inconclusive results are not listed. Calls of active or inactive are those of the source. The calls were made as follows, unless noted: active = hit-call score of the fitted dose curve at least 0.9, where 1 is the maximum; inactive = score below 0.9.
Tests used:
[1] = ACEA_ER_80hr: ACEA Biosciences xCELLigence Real-Time Cell Analysis on Estrogen Receptor Agonism for Proliferation (AID 2282667; active = hit-call score of the fitted dose curve at least 0.9, where 1 is the maximum); conditions: T47D proliferation, impedance (xCELLigence), 80 h
Summary of the method: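 Estrogen-driven proliferation is captured as electrode impedance in T47D cells 80 h after compound addition. Test articles ran at 8 concentrations, 1:4 dilutions from 100 uM final, in two replicate plates.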

[2] = ATG_CRE_CIS: Attagene CIS-FACTORIAL HepG2 Assay for human cAMP Responsive Element (CRE) binding protein 3 (AID 2282926); conditions: HepG2 CRE cis-reporter, Attagene multiplexed mRNA; actives raise or lower the signal
Summary of the method: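 Transfected HepG2 were treated for 24 hours, then RNA was extracted and reporter cDNA amplified with sequence-specific primers. Labelled fragments were separated by capillary electrophoresis, and the CRE signal was fitted bidirectionally with DMSO as baseline.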

[3] = target: CCAAT/enhancer-binding protein beta (Homo sapiens) (UniProt P17676); experiment: ATG_C_EBP_CIS: Attagene CIS-FACTORIAL HepG2 Assay for human CCAAT/Enhancer Binding Protein (C/EBP) beta (AID 2282927); conditions: HepG2 Attagene cis-factorial transcription factor reporter; actives raise or lower the signal
Chain of CCAAT/enhancer-binding protein beta (Homo sapiens) (P17676 whole entry, looked up, the tested form may be a part): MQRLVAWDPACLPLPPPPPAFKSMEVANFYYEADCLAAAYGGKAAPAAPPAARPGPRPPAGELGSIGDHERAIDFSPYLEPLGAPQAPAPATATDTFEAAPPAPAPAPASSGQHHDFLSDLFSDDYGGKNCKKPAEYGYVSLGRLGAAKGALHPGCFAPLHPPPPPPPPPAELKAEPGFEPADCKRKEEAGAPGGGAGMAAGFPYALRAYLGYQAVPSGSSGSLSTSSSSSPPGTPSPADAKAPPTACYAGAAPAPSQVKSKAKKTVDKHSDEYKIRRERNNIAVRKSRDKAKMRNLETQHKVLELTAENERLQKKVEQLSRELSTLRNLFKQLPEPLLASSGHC
Summary of the method: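 Endogenous C/EBPb-driven reporter transcripts measured in transfected human HepG2 cells at 24 h via RT-PCR and capillary electrophoresis of labelled fragments. Activity fitted in both directions relative to DMSO baseline.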

[4] = ATG_CMV_CIS: Attagene CIS-FACTORIAL HepG2 Assay for human CMV (Internal Marker) (AID 2282928); conditions: HepG2 CMV promoter reporter, transcription factor profiling; actives raise or lower the signal;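 also: endpoint acts as a background internal control marker rather than a target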
Summary of the method: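 Endogenous transcription factor activity read in HepG2 via transfected cis-promoter reporter units. After 24 h dosing, reporter mRNA measured by RT-PCR/capillary electrophoresis; gain or loss of signal fit relative to DMSO.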

[5] = ATG_DR4_LXR_CIS: Attagene CIS-FACTORIAL HepG2 Assay for human Liver X Receptor (LXR), DR4 submotif (AID 2282929); conditions: HepG2 Attagene DR4 cis-reporter, mRNA transcription; actives raise or lower the signal
Summary of the method: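 HepG2, transient MRTU transfection, cis-element (DR4) promoter; 24 h compound exposure; total RNA → oligo(dT) RT → PCR → 6-FAM primer extension → HpaI cut → CE. Gain/loss vs DMSO, bidirectional fit.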

[6] = target: Aryl hydrocarbon receptor (Homo sapiens) (UniProt P35869); experiment: ATG_Ahr_CIS: Attagene CIS-FACTORIAL HepG2 Assay for human Aryl Hydrocarbon Receptor (Ahr) (AID 2282930); conditions: HepG2 AhR cis-factorial reporter transcription; actives raise or lower the signal
Chain of Aryl hydrocarbon receptor (Homo sapiens) (P35869 whole entry, looked up): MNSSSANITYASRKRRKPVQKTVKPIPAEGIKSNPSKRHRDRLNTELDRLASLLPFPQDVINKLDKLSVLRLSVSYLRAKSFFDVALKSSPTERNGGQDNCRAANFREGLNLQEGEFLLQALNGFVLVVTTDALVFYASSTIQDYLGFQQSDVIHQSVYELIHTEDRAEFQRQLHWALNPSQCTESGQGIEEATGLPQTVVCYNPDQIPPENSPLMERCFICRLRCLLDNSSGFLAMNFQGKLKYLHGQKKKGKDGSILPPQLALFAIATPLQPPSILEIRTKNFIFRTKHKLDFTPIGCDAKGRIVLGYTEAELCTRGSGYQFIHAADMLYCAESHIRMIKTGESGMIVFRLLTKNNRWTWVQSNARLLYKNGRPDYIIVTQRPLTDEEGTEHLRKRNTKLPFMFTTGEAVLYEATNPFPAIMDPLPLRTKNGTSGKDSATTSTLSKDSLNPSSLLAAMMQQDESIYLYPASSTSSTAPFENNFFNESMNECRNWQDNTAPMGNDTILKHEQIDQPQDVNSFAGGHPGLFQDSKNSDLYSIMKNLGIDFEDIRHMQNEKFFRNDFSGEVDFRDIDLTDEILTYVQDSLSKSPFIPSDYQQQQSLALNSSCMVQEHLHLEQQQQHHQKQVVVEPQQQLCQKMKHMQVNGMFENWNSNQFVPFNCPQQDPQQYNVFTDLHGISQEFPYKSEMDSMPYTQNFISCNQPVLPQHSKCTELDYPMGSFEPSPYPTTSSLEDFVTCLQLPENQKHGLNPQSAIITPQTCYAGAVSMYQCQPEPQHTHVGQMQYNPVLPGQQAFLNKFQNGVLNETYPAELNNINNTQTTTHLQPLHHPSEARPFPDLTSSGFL
Summary of the method: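 Reporter mRNA levels, quantified by RT-PCR and fluorescent capillary electrophoresis, reflect endogenous AhR transcriptional activity in HepG2 cells carrying transfected cis-promoter reporter constructs. Readout at 24 h post-dose; gain or loss fitted against DMSO baseline.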

[7] = ATG_AP_1_CIS: Attagene CIS-FACTORIAL HepG2 Assay for human Activator Protein 1 (AP-1) (AID 2282931); conditions: HepG2 Attagene cis-factorial AP-1 reporter mRNA; actives raise or lower the signal
Summary of the method: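 Transient MRTU transfection of HepG2 → 24 h chemical treatment → RNA isolation, RT-PCR, 6-FAM labelling, HpaI digest → capillary electrophoresis. Fit: bidirectional, DMSO negative control.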

[8] = ATG_AP_2_CIS: Attagene CIS-FACTORIAL HepG2 Assay for human Activator Protein 2 (AP-2) (AID 2282932); conditions: HepG2 AP-2 cis-reporter, Attagene transcription factor profiling; actives raise or lower the signal
Summary of the method: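 HepG2, transient MRTU transfection, cis-regulated reporters; 24 h compound exposure; RNA isolated, RT-PCR, 6-FAM labelling, HpaI digest, CE fluorescence. DMSO = negative control/baseline, bidirectional fit.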

[9] = ATG_BRE_CIS: Attagene CIS-FACTORIAL HepG2 Assay for human Bone Morphogenetic Protein (BMP) Response Element (BRE) (AID 2282933); conditions: HepG2 BMP response element reporter, Attagene transcription factor profiling; actives raise or lower the signal
Summary of the method: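 Gain- or loss-of-signal was derived by bidirectional fitting against DMSO controls. The signal came from reporter mRNA, measured by RT-PCR and capillary electrophoresis, in HepG2 cells transiently carrying multiple reporter units and dosed for 24 h.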

[10] = target: Retinoic acid receptor alpha (Homo sapiens) (UniProt P10276); experiment: ATG_DR5_RAR_CIS: Attagene CIS-FACTORIAL HepG2 Assay for human Retinoic Acid Receptor Alpha (RARE), DR5 submotif (AID 2282934); conditions: HepG2 Attagene cis-factorial RARE DR5 reporter, mRNA; actives raise or lower the signal
Chain of Retinoic acid receptor alpha (Homo sapiens) (P10276 whole entry, looked up): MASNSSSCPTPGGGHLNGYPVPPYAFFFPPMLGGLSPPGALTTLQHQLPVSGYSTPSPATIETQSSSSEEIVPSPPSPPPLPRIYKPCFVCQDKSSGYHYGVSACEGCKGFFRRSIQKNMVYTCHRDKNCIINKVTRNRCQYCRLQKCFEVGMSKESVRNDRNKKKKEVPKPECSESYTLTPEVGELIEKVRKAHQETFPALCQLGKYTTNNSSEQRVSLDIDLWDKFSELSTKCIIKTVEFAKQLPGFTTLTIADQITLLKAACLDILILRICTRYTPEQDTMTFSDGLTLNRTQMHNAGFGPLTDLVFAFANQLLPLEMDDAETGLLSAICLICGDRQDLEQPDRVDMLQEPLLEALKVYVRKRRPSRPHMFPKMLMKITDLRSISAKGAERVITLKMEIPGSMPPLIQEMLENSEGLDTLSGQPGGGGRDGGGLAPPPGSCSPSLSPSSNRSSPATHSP
Summary of the method: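 Reporter transcripts from a DR5-regulated unit, measured via RT-PCR plus capillary electrophoresis, reflect endogenous RAR activity in transiently transfected human HepG2 liver cells. Exposure lasted 24 h; gain or loss of signal scored against DMSO.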

[11] = target: Transcription factor E2F1 (Homo sapiens) (UniProt Q01094); experiment: ATG_E2F_CIS: Attagene CIS-FACTORIAL HepG2 Assay for human E2F Transcription Factor 1 (AID 2282935); conditions: HepG2 Attagene cis-reporter, E2F reporter RNA transcripts; actives raise or lower the signal
Chain of Transcription factor E2F1 (Homo sapiens) (Q01094 whole entry, looked up): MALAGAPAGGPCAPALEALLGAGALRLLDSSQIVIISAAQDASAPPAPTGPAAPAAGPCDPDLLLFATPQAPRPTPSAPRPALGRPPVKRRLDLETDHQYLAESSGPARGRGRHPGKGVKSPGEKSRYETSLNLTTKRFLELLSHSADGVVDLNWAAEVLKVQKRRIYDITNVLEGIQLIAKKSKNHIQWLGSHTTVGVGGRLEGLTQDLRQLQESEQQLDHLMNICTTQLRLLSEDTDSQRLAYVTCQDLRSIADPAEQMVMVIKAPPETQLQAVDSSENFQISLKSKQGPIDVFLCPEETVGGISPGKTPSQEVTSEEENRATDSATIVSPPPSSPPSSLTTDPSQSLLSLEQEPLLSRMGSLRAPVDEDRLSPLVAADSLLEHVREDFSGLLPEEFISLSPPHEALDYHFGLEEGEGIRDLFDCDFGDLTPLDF
Summary of the method: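 Cis-element reporter mRNA induction in transiently transfected HepG2, 24 h exposure. Activity fitted in both directions relative to DMSO negative control.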

[12] = ATG_M_61_CIS: Attagene CIS-FACTORIAL HepG2 Assay for M61 Transcription Factor (Internal Marker) (AID 2282937); conditions: HepG2 Attagene CIS-FACTORIAL M61 internal marker reporter; actives raise or lower the signal
Summary of the method: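 Human liver HepG2, transient MRTU transfection (cis promoter elements), 24 h compound. Total RNA → oligo(dT) RT → PCR → FAM label → HpaI → CE. Internal background marker; bidirectional fitting, DMSO = baseline.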

[13] = ATG_EGR_CIS: Attagene CIS-FACTORIAL HepG2 Assay for human Early Growth Response 1 (EGR1) (AID 2282938); conditions: HepG2 Attagene CIS-FACTORIAL EGR reporter mRNA; actives raise or lower the signal
Summary of the method: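 Transient transfection of human HepG2 with multiple cis-regulated reporter units, chemical exposure 24 h, total RNA isolated. Reverse transcription, PCR, fluorescent labelling and capillary electrophoresis quantify reporter transcripts; activity fitted bidirectionally against DMSO.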

[14] = ATG_M_19_CIS: Attagene CIS-FACTORIAL HepG2 Assay for M19 Transcription Factor (Internal Marker) (AID 2282939); conditions: HepG2 Attagene CIS-FACTORIAL M19 internal marker reporter; actives raise or lower the signal
Summary of the method: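 Following a 24 h exposure, RNA from transfected HepG2 cells was reverse-transcribed, PCR-amplified with reporter-specific primers, end-labelled with 6-FAM and HpaI-digested before capillary separation. Values represent gain or loss versus DMSO.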

[15] = ATG_Ets_CIS: Attagene CIS-FACTORIAL HepG2 Assay for human Erythroblast Transformation Specific (ETS) (AID 2282941); conditions: HepG2 ETS cis-reporter transcription, actives raise or lower the signal
Summary of the method: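 Steps: transfect HepG2 with multiple reporter units; treat compound 24 h; isolate RNA, DNase-treat, reverse-transcribe; PCR-amplify, label with 6-FAM, digest with HpaI; separate by capillary electrophoresis. Activity fitted both directions versus DMSO.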

[16] = target: Hepatocyte nuclear factor 3-beta (Homo sapiens) (UniProt Q9Y261); experiment: ATG_FoxA2_CIS: Attagene CIS-FACTORIAL HepG2 Assay for human Forkhead box A2 (FOXA2) (AID 2282942); conditions: HepG2 cis-reporter transcription factor activity, 24 h; actives raise or lower the signal
Chain of Hepatocyte nuclear factor 3-beta (Homo sapiens) (Q9Y261 whole entry, looked up): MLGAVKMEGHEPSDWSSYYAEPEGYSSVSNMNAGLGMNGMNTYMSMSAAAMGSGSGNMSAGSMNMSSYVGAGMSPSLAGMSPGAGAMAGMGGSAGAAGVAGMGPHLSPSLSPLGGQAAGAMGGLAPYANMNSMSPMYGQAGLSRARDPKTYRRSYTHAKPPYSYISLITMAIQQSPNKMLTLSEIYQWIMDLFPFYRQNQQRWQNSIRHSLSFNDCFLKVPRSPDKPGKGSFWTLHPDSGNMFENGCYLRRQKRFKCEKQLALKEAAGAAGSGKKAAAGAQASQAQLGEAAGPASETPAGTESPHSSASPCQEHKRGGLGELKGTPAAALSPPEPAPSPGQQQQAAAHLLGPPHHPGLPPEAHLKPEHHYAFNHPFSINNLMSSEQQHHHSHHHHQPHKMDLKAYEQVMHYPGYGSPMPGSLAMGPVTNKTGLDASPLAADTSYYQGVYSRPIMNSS
Summary of the method: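 Transient MRTU transfection of HepG2 liver cells; 24 h treatment; total RNA → oligo(dT) RT → PCR → FAM primer extension → HpaI cut → CE. Bidirectional fit vs DMSO.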

[17] = ATG_FoxO_CIS: Attagene CIS-FACTORIAL HepG2 Assay for human Forkhead box O (FoxO) (AID 2282943); conditions: HepG2 Attagene cis-reporter, FoxO element, mRNA; actives raise or lower the signal
Summary of the method: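 Endogenous transcription factor activity read from multiplexed cis-promoter reporter transcripts in transiently transfected HepG2, 24 h after dosing. Reporter RNA measured via RT-PCR plus capillary electrophoresis of FAM-labeled products; gain or loss relative to DMSO.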

[18] = ATG_GATA_CIS: Attagene CIS-FACTORIAL HepG2 Assay for human GATA Binding Protein (AID 2282944); conditions: HepG2 GATA cis-element reporter, Attagene multiplex mRNA; actives raise or lower the signal
Summary of the method: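 DMSO serves as negative control and baseline for bidirectional fitting of reporter mRNA changes. HepG2 cells bearing transiently transfected cis-promoter reporters were exposed 24 h; transcripts detected via RT-PCR and capillary electrophoresis.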

[19] = ATG_E_Box_CIS: Attagene CIS-FACTORIAL HepG2 Assay for human Enhancer Box (E-box) (AID 2282936); conditions: HepG2 E-box cis-reporter transcription, actives raise or lower the signal
Summary of the method: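 Cells: HepG2 (human liver), transient MRTU transfection. Exposure 24 h. RNA → oligo(dT) RT → PCR → 6-FAM label → HpaI → CE. Activity fitted both directions relative to DMSO.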

[20] = ATG_ERE_CIS: Attagene CIS-FACTORIAL HepG2 Assay for Estrogen Response Element (ERE) (AID 2282940); conditions: HepG2 ERE cis-reporter, Attagene RNA transcript; actives raise or lower the signal
Summary of the method: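 HepG2, transient cis-reporter units, 24 h exposure. RNA isolated, oligo(dT) RT, reporter-specific PCR, FAM extension, HpaI cut, CE detection. Gain/loss-of-signal vs DMSO.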

Measured: AC50

O=C1C=CC(=O)N1c1ccccc1
not listed: [19] | [20]
inactive: all other assays above

CNS(=O)(=O)C(F)(F)C(F)(F)C(F)(F)C(F)(F)C(F)(F)C(F)(F)C(F)(F)C(F)(F)F
active: [7] 13.7 µM
not listed: [11] | [20]
inactive: all other assays above

CC1CCCCC1
not listed: [19]
inactive: all other assays above

Cc1ccc([N+](=O)[O-])c(C)c1
active: [1] 22.4 µM
not listed: [19] | [20]
inactive: all other assays above

CCC/C=C/CO
not listed: [19]
inactive: all other assays above

OCC(F)(F)C(F)(F)C(F)(F)C(F)(F)C(F)(F)C(F)(F)CO
active: [1] 0.291 µM | [20] 0.0909 µM
not listed: [19]
inactive: all other assays above

COC(F)(C(F)F)C(F)(F)F (stereo not drawn)
not listed: [11]
inactive: all other assays above

Cc1ccc(O)cn1
not listed: [19] | [20]
inactive: all other assays above

CCN(CC)c1ccc(C=O)cc1
active: [1] 0.0998 µM | [15] 26 µM
not listed: [14] | [20]
inactive: all other assays above

O=C(O)C(F)(F)C(F)(F)C(F)(F)C(F)(F)C(F)(F)C(F)(F)C(F)F
active: [20] 64 µM
not listed: [19]
inactive: all other assays above

CO[Si](C)(CCC(F)(F)C(F)(F)C(F)(F)C(F)(F)C(F)(F)C(F)(F)F)OC
not listed: [14] | [19]
inactive: all other assays above

CC(C)(C)c1cc(Cc2cc(C(C)(C)C)c(O)c(C(C)(C)C)c2)cc(C(C)(C)C)c1O
not listed: [11]
inactive: all other assays above

CCCCOC(=O)[C@H](C)O
not listed: [11] | [14]
inactive: all other assays above

NC(=O)C(F)(F)C(F)(F)C(F)(F)C(F)(F)C(F)(F)C(F)(F)C(F)(F)F
active: [20] 16 µM
not listed: [11]
inactive: all other assays above

N#Cc1ccccc1O
active: [6] 10.8 µM
not listed: [14]
inactive: all other assays above

Source: PubChem BioAssay (EPA / NIEHS)
